Out of some 52,000 compounds screened, about 4,300 (8.3%) were called active. The full list was thinned out, with actives kept by preference. A number with no mark means an inactive call. Cut-off read from the data, not from the text of the source: active = survival mostly below about 52% (no sharp cut-off); inactive = mostly above about 56%.

For this assay, the system named is DeltatarO mutant. The assay can be described thus: S. aureus survival, RN4220 and DeltatarO strains – OD600, teichoic acid synthesis inhibitors, primary screen (AID 463173). The following applies: S. aureus RN4220 wild type/DeltatarO growth, OD600, 18 h, stronger effect = lower value, screened at 18.75 µg/mL (by protocol).
Take `Cc1cccc(Cn2c(SCc3ccc(C(=O)NCc4ccccc4)cc3)nc3cccnc32)c1`: the survival was 46% (active).

Regarding `CC(C)CC(=O)Nc1ccc(Cl)c(-c2nc3ccccc3[nH]2)c1`, the survival was 39% (active).

`Cc1cccc(NC(=O)CSc2cn(CC(=O)N3CCCC3)c3ccccc23)c1C`: the survival is 99%.

With `COc1ccc(/C=C/C(=O)Nc2ccc(Cl)c(Cl)c2)cc1`, the survival is 66%.

As for `Cc1cc(C)cc(Nc2cc(C(=O)NCc3ccccc3)c3ccccc3n2)c1`, the survival was 113%.

In the case of `CCNC(=O)c1ccc2nc(Cc3ccccc3)oc2c1`, the survival was 101%.

Consider `COc1ccc(C2c3cccn3CCN2S(=O)(=O)c2ccc([N+](=O)[O-])cc2)cc1` (configuration not stated), for which the survival is 69%.

As for `COc1cccc(CNc2ncnc3onc(C)c23)c1`, the survival is 125%.

`CN(C)c1ccc(CN(CC2CCCO2)C(=O)COc2ccc(Cl)cc2)cc1` (configuration not stated): the survival was 59%.

Regarding `CN1C(=O)CC(NCCc2ccc(S(N)(=O)=O)cc2)C1=O` (configuration not stated), the survival is 72%.

For `CC(C)N(C)NC(=S)Nc1ccccc1`, the survival is 77%.

As for `Cc1c(NC(=O)c2cc(=O)c3cc(Cl)ccc3o2)c(=O)n(-c2ccccc2)n1C`, the survival is 43% (active).

For the compound `CCC(C)OC(=O)/C(C#N)=C\c1ccc(-c2cccc(C(F)(F)F)c2)o1` (configuration not stated), the survival is 64%.

On to `CN1CCc2c(sc(N)c2C(=O)O)C1`, for which the survival is 80%.

Take `CCOC(=O)c1ccccc1NC(=O)CSc1ncc(CO)n1Cc1ccc(C)cc1`: the survival is 77%.

Regarding `CSc1ccc(CCNC(=O)c2ccc3c(Cl)c4c(nc3c2)CCCC4)cc1`, the survival is 64%.

As to `CC1CCCN(C(=O)CSc2c3c(nc4cc(Cl)ccc24)CCCC3)C1` (configuration not stated), the survival was -5% (active).

For `Cc1cccc(Nc2nc3nonc3nc2N/N=C\c2cccs2)c1C`, the survival is 69%.

As to `COc1ccccc1NC(=O)CSc1nc2ccccc2c(=O)n1CCC(=O)NC1CCCCC1`, the survival is 89%.

For `Cn1c(CNc2ccc(Cl)cc2)nnc1SCc1ccc(Cl)cc1`, the survival is 68%.

For `COC(=O)c1ccc(Cl)cc1NC(=O)N1CCCn2nc(C)cc21`, the survival is 94%.

For `O=C(Nc1ccc(F)cc1)c1cccc(N2CCCS2(=O)=O)c1`, the survival was 70%.

With `COc1ccc(NC(=O)CSc2nc3ccccc3nc2N2CCCCC2)cc1`, the survival is 18% (active).

With `COc1cccc(-c2noc(COc3cccc(C)c3C)n2)c1`, the survival is 84%.

Take `Cc1cccc(OCCSc2nc3ccccc3n2CC(=O)N2CCOCC2)c1C`: the survival was 50%.

Turning to `COc1cccc2c1Oc1ncccc1N(C(=O)CCC(=O)NCc1ccc(C)cc1)C2`, the survival was 81%.

Regarding `Cc1cccc(N2CCN(C(=O)c3ccc(NC(=O)c4nsc5ccccc45)cc3)CC2)c1C`, the survival was 76%.

`Cc1ccc2c(=O)cc(C(=O)Nc3ccc(S(=O)(=O)N4CCC(C)CC4)cc3)oc2c1C`: the survival was 60%.

Consider `Cc1c(Cl)cccc1NC(=O)Nc1ccc2snnc2c1`, for which the survival was -4% (active).

As to `N#Cc1ccc(C(=O)NCc2ccc3c(c2)CCN3C(=O)c2ccc(F)cc2)cc1`, the survival is 83%.

For the compound `Cc1cccc(-c2noc(-c3ccc(N4CCCC4)c([N+](=O)[O-])c3)n2)c1`, the survival was 82%.

For `CCN1C(=O)C(O)(C(C)C(=O)c2ccccc2)c2ccccc21` (configuration not stated), the survival is 57%.

For the compound `CCc1ccc(NCc2cc3cc4c(cc3n(CC(=O)Nc3ccc(Cl)cc3)c2=O)OCO4)cc1`, the survival was 135%.

Turning to `Cc1ccc(NC(=O)CN2C(=O)c3ccccc3Sc3ccc(C(=O)N4CCOCC4)cc32)c(Cl)c1`, the survival was -5% (active).

Consider `CN(C)c1ccc(CNC(=O)CCCn2ccc3cc(S(=O)(=O)N4CCCC4)ccc32)cc1`, for which the survival is 8% (active).

For the compound `CCOC(=O)c1c(-c2ccccc2)oc2ccc(NS(=O)(=O)c3ccccc3)cc12`, the survival is 35% (active).

As to `O=C(/C=C/c1cn(CC(O)CN2CCCCCC2)c2ccccc12)c1ccc(Br)cc1` (configuration not stated), the survival was -3% (active).

Regarding `CCOC(=O)c1ccc(N2C(=O)c3n[nH]c(-c4ccco4)c3C2c2ccc(OCC)cc2)cc1` (configuration not stated), the survival is 91%.

Take `Cc1ccc(S(=O)(=O)c2cc3cc(C(=O)Nc4ccc(C)cc4C)ccc3oc2=O)cc1`: the survival was 89%.

With `Cc1cc(C)n(C(=O)CNC(=O)Cc2ccccc2)n1`, the survival was 89%.

As to `Cc1cc(C(=O)O)on1`, the survival was 83%.

On to `O=C(NCCc1ccc(Cl)cc1)C(=O)NCC(c1cccs1)S(=O)(=O)c1ccccc1` (configuration not stated), for which the survival was 77%.

Regarding `COC(=O)c1cccc(CN2C(=O)SC(Nc3ccc(Cl)cc3)C2=O)c1` (configuration not stated), the survival is 42%.

On to `CC(=O)Nc1cc(C(=O)NCc2ccc(F)cc2)ccc1Sc1ccc(C)cc1`, for which the survival is 94%.

Consider `O=C(Nc1cccc(OCc2cc(=O)n3ccccc3n2)c1)Nc1cccc(C(F)(F)F)c1`, for which the survival is -4% (active).

With `Cc1ccc(NC(=O)C(=O)NCC(c2cccnc2)N2CCc3ccccc32)cc1Cl` (configuration not stated), the survival was 97%.

With `Cc1nc(CC(=O)Nc2ccc(C)c(C)c2)cs1`, the survival is 40% (active).

Regarding `COc1cc(Cl)c(NC(=O)CN(C)S(=O)(=O)c2ccc3c(c2)CCCC(=O)N3)c(OC)c1`, the survival was 83%.

Turning to `COc1ccc(CNc2oc(-c3ccc(COc4ccc(Cl)cc4)o3)nc2C#N)cc1`, the survival is 97%.

Turning to `COc1ccc(CC(=O)N(Cc2nc(-c3ccc(C)cc3)no2)C(C)C)cc1`, the survival is 31% (active).

As for `Cc1ccc(OCc2nc(C#N)c(NCCc3ccccc3)o2)cc1`, the survival is 35% (active).

Take `CC(C)COc1ccc(C(=O)Nc2onc3c2CCCC3)cc1`: the survival is 103%.

As for `Cc1ccc(C(=O)CSc2ncn(-c3ccccc3)n2)c(C)c1`, the survival was 42%.

Consider `O=C(NC1CCCC1)c1c[nH]c2ccc(S(=O)(=O)Nc3cccc(C(F)(F)F)c3)cc2c1=O`, for which the survival was 16% (active).

Turning to `CC1(C)CC(=O)C(C=NCc2ccccc2)=C(O)C1`, the survival is 95%.

Consider `CSc1nc2sc3c(c2c(=O)n1Cc1ccccc1)CCC(C(C)(C)C)C3` (configuration not stated), for which the survival was 114%.

For `CCn1c(=O)c2sccc2n2c(CCC(=O)Nc3ccc(F)cc3)nnc12`, the survival was 82%.

Turning to `CCOC(=O)c1ccccc1NC(=O)C1CCN(c2ncnc3c2nc2n3CCCCC2)CC1`, the survival was 62%.

Take `Cc1ccc(C(=O)N/C(=C/c2ccccc2)C(=O)NCc2ccco2)cc1`: the survival is 95%.

For the compound `COc1ccc(CN(Cc2ccco2)c2cnc(S(C)(=O)=O)nc2C(=O)Nc2ccc(F)cc2)cc1`, the survival was 49%.

Regarding `Fc1ccccc1-n1ncc2c1ncn1nc(Cc3ccccc3)nc21`, the survival is 74%.

On to `O=C1CC(c2ccccc2)Cc2[nH]c(=O)c(-c3nc(-c4ccc(F)cc4)cs3)cc21` (configuration not stated), for which the survival was 154%.

Turning to `COc1cc(OC)cc(C(=O)Nc2c(C(=O)Nc3ccc(F)cc3)oc3ccccc23)c1`, the survival was 62%.

Take `COc1ccc(Nc2ncc(C(=O)N3CCN(c4cccc(Cl)c4)CC3)c3ccccc23)cc1`: the survival was 62%.

`COc1ccc(C(=O)Nc2nnc(S(=O)(=O)N(C)c3ccc(Cl)cc3)s2)cc1OC`: the survival is 83%.

For the compound `CCC1CCCCN1C(=O)Cn1c(=O)n(CCCCCC(=O)NCc2ccccc2)c(=O)c2sccc21` (configuration not stated), the survival was 69%.

Turning to `O=C(CN(Cc1ccccc1)C(=O)Cn1nnc(-c2ccc(F)cc2)n1)NC1CCCC1`, the survival was 70%.

With `COc1cc2c(cc1OC)C(COc1ccccc1OC)N(C(=O)COc1ccc(Cl)cc1)CC2` (configuration not stated), the survival is 47% (active).

Take `O=C(Nc1ccc(C(=O)OCc2cc(=O)n3c4c(sc3n2)CCCC4)cc1)c1ccc(F)cc1`: the survival was 101%.

For the compound `COc1ccc(N2CCN(S(=O)(=O)c3ccc(-c4ccno4)cc3OC)CC2)cc1`, the survival is 6% (active).

On to `O=C(c1cc2ccc3cccnc3c2[nH]1)N1CCCCC1`, for which the survival is 69%.

`COc1ccc(OCC(=O)Nc2ccc(N3CCN(S(C)(=O)=O)CC3)cc2)cc1`: the survival is 97%.

In the case of `CCOc1ccc(NC(=O)Cn2cc(C(=O)c3ccc(C)c(C)c3)c(=O)c3cc(OC)c(OC)cc32)cc1`, the survival is 95%.

As for `O=C(Nc1sc2c(c1C(=O)NCC1CCCO1)CCC2)c1cc(=O)c2ccccc2o1` (configuration not stated), the survival was 66%.

In the case of `CCOC(=O)CNC(=O)Nc1cc(C(=O)NCc2ccc(C(C)C)cc2)ccc1N1CCCC1`, the survival was 93%.

In the case of `O=c1oc2ccccc2c(N2CCN(c3ccccc3F)CC2)c1CN1CCCC1`, the survival is 89%.

With `O=C(CCNS(=O)(=O)c1ccc(Br)s1)Nc1ccc(Br)cc1`, the survival was 40% (active).

Regarding `CCOC(=O)c1cccc(NC(=O)N2CC=C(c3c[nH]c4ccccc34)CC2)c1`, the survival is 83%.

In the case of `O=C(CCSCc1cnn(-c2ccccc2)c1-n1cccc1)NCc1ccc(Cl)cc1`, the survival is 63%.

Take `CCOC(=O)c1c(C)oc2ncnc(Nc3ccc(OC)cc3OC)c12`: the survival is 97%.

Regarding `Cc1cc(F)ccc1NC(=O)CS(=O)(=O)c1cccc2nsnc12`, the survival was 77%.

In the case of `CCOc1ccc2nc(NCCNC(=O)C3CCCCC3)c(C#N)cc2c1`, the survival was 106%.

For the compound `O=[N+]([O-])c1cc(-c2nc(-c3ccccc3)no2)ccc1N1CCN(c2ccccc2)CC1`, the survival is 77%.

As for `COc1ccc(S(=O)(=O)NCCS(=O)(=O)N2CCN(c3ccccc3)CC2)cc1C`, the survival is 102%.

Regarding `O=C(Nc1cccc(Cl)c1)C(Cc1ccccc1)n1cccc1` (configuration not stated), the survival was 11% (active).

Turning to `Cc1ccc(NC(=O)CSc2nncn3c2cc2sccc23)cc1F`, the survival was 61%.

As for `COc1ccc(-n2ccnc(NCc3cccs3)c2=O)cc1OC`, the survival is 85%.

As for `COc1ccc(CN2CCc3c(c(=O)n4ncc(C(=O)N5CCN(c6ccccc6F)CC5)c4n3C)C2)cc1`, the survival is 88%.

For `COc1ccccc1Cn1cc(C(=O)c2ccc(C)cc2)c(=O)c2cc(C)ccc21`, the survival was 112%.

With `COc1ccccc1NC(=O)Cn1nc2c3cc(F)ccc3n(Cc3cccc(C)c3)cc-2c1=O`, the survival is -2% (active).

In the case of `Cc1ccc(C(c2ccccc2)c2c(C)[nH]c3ccccc23)s1` (configuration not stated), the survival was 26% (active).

Consider `COc1ccc(NC(=O)C2=CC(c3ccc4c(c3)OCO4)=NS(=O)(=O)N2C)cc1`, for which the survival was 88%.

For the origin of these results see PubChem BioAssay AID463173 (ICCB-Longwood Screening Facility, Harvard Medical School, 2010).
